Measured values as given in article PMC11006913.

Columns and labels:
Assay in all cases: PBM; 200 nM protein, PBS
Details in all cases: dsDNA, one strand shown
HOXB9 [1] = biological target: HOXB9 (Homo sapiens, UniProt P17482 171-250, T197M)
HOXC9 [2] = biological target: HOXC9 (Homo sapiens, UniProt P31274 178-260, K195R)
HOXB9 [3] = biological target: HOXB9 (Homo sapiens, UniProt P17482 171-250)
HOXC9 [4] = biological target: HOXC9 (Homo sapiens, UniProt P31274 178-260)
ALX1 [5] = biological target: ALX1 (Homo sapiens, UniProt Q15699 118-204, L144V)
ALX1 (Homo sapiens, UniProt Q15699 118-204, L144V), sequence (Q15699 118-204 L144V): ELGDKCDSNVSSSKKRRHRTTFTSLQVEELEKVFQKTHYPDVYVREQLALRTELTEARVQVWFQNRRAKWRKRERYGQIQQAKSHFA

HOXD13 [6] = biological target: HOXD13 (Homo sapiens, UniProt P35453 263-343, T313R)
HOXD13 (Homo sapiens, UniProt P35453 263-343, T313R), sequence (P35453 263-343 T313R): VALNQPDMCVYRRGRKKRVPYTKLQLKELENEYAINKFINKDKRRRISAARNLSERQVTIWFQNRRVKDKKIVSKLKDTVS

HOXC9 [7] = biological target: HOXC9 (Homo sapiens, UniProt P31274 178-260, R193K)
HOXC9 (Homo sapiens, UniProt P31274 178-260, R193K), sequence (P31274 178-260 R193K): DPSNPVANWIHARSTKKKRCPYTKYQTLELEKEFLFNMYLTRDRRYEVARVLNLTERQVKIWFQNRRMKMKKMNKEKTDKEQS

ALX1 [8] = biological target: ALX1 (Homo sapiens, UniProt Q15699 118-204, L144R)
ALX1 (Homo sapiens, UniProt Q15699 118-204, L144R), sequence (Q15699 118-204 L144R): as the sequence (Q15699 118-204 L144V) above, with V27R counted along it

HOXD13 [9] = biological target: HOXD13 (Homo sapiens, UniProt P35453 263-343)
HOXD13 (Homo sapiens, UniProt P35453 263-343), sequence (P35453 263-343): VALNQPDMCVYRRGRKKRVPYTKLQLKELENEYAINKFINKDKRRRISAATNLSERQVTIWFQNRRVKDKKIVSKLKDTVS

HOXC10 [10] = biological target: HOXC10 (Homo sapiens, UniProt Q9NYD6 254-340, K271E)
HOXC10 (Homo sapiens, UniProt Q9NYD6 254-340, K271E), sequence (Q9NYD6 254-340 K271E): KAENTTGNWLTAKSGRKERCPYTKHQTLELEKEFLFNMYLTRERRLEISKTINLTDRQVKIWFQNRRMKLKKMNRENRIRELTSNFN

HOXD13 [11] = biological target: HOXD13 (Homo sapiens, UniProt P35453 263-343, T313A)
HOXD13 (Homo sapiens, UniProt P35453 263-343, T313A), sequence (P35453 263-343 T313A): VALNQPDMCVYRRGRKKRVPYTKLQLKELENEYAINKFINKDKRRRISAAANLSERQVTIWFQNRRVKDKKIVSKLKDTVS

HOXB9 [12] = biological target: HOXB9 (Homo sapiens, UniProt P17482 171-250, R186Q)
HOXB9 (Homo sapiens, UniProt P17482 171-250, R186Q), sequence (P17482 171-250 R186Q): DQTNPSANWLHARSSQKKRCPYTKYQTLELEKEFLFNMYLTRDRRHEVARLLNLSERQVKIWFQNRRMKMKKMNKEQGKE

HOXC9 [13] = biological target: HOXC9 (Homo sapiens, UniProt P31274 178-260, R222W)
HOXC9 (Homo sapiens, UniProt P31274 178-260, R222W), sequence (P31274 178-260 R222W): as the sequence (P31274 178-260 R193K) above, with K16R, R45W counted along it

ALX1 [14] = biological target: ALX1 (Homo sapiens, UniProt Q15699 118-204)
ALX1 (Homo sapiens, UniProt Q15699 118-204), sequence (Q15699 118-204): as the sequence (Q15699 118-204 L144V) above, with V27L counted along it

HOXC10 [15] = biological target: HOXC10 (Homo sapiens, UniProt Q9NYD6 254-340)
HOXC10 (Homo sapiens, UniProt Q9NYD6 254-340), sequence (Q9NYD6 254-340): as the sequence (Q9NYD6 254-340 K271E) above, with E18K counted along it

HOXB6 = HOXB6 (Homo sapiens, UniProt P17509 132-218, K202E)
HOXB6, sequence (P17509 132-218 K202E): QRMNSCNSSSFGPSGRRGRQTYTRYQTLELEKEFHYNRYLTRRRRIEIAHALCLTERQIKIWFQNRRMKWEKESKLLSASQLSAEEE

ALX3 = ALX3 (Homo sapiens, UniProt O95076 139-225, N203Q)
ALX3, sequence (O95076 139-225 N203Q): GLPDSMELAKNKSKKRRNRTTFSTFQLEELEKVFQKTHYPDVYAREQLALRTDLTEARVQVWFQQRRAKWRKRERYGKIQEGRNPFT

HOXB9 (Homo sapiens, UniProt P17482 171-250, T197M), sequence (P17482 171-250 T197M): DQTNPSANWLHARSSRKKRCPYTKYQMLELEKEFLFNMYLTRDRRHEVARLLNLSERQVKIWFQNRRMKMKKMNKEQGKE
HOXB9 (Homo sapiens, UniProt P17482 171-250), sequence (P17482 171-250): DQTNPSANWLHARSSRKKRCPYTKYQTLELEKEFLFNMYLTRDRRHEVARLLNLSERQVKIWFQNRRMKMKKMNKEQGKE
HOXC9 (Homo sapiens, UniProt P31274 178-260, K195R), sequence (P31274 178-260 K195R): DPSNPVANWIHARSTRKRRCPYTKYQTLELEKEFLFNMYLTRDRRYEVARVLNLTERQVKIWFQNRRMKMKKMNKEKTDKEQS
HOXC9 (Homo sapiens, UniProt P31274 178-260), sequence (P31274 178-260): as the sequence (P31274 178-260 R193K) above, with K16R counted along it

Sequence	binding signal (HOXB9 [1])	binding signal (HOXC9 [2])	binding signal (HOXB9 [3])	binding signal (HOXC9 [4])	binding signal (ALX1 [5])	binding signal (HOXD13 [6])	binding signal (HOXC9 [7])	binding signal (ALX1 [8])	binding signal (HOXD13 [9])	binding signal (HOXC10 [10])	binding signal (HOXD13 [11])	binding signal (HOXB9 [12])	binding signal (HOXC9 [13])	binding signal (ALX1 [14])	binding signal (HOXC10 [15])	binding signal (HOXB6)	binding signal (ALX3)
CTATTAAA	9.97 upbm affinity estimate (log intensity, higher = more binding, comparable within an allelic series)	12.6 upbm affinity estimate (log intensity, higher = more binding, comparable within an allelic series)	11.9 upbm affinity estimate (log intensity, higher = more binding, comparable within an allelic series)	12.8 upbm affinity estimate (log intensity, higher = more binding, comparable within an allelic series)	9.79 upbm affinity estimate (log intensity, higher = more binding, comparable within an allelic series)	11 upbm affinity estimate (log intensity, higher = more binding, comparable within an allelic series)	12.7 upbm affinity estimate (log intensity, higher = more binding, comparable within an allelic series)	9.81 upbm affinity estimate (log intensity, higher = more binding, comparable within an allelic series)	12 upbm affinity estimate (log intensity, higher = more binding, comparable within an allelic series)	11.8 upbm affinity estimate (log intensity, higher = more binding, comparable within an allelic series)	11.9 upbm affinity estimate (log intensity, higher = more binding, comparable within an allelic series)	11.6 upbm affinity estimate (log intensity, higher = more binding, comparable within an allelic series)	11.1 upbm affinity estimate (log intensity, higher = more binding, comparable within an allelic series)	10.3 upbm affinity estimate (log intensity, higher = more binding, comparable within an allelic series)			
CATTAAAA	9.91 upbm affinity estimate (log intensity, higher = more binding, comparable within an allelic series)	12.6 upbm affinity estimate (log intensity, higher = more binding, comparable within an allelic series)	12 upbm affinity estimate (log intensity, higher = more binding, comparable within an allelic series)	12.7 upbm affinity estimate (log intensity, higher = more binding, comparable within an allelic series)			12.6 upbm affinity estimate (log intensity, higher = more binding, comparable within an allelic series)			11.8 upbm affinity estimate (log intensity, higher = more binding, comparable within an allelic series)	11.6 upbm affinity estimate (log intensity, higher = more binding, comparable within an allelic series)	11.7 upbm affinity estimate (log intensity, higher = more binding, comparable within an allelic series)	11 upbm affinity estimate (log intensity, higher = more binding, comparable within an allelic series)		12.1 upbm affinity estimate (log intensity, higher = more binding, comparable within an allelic series)		
TCATAAAA	9.93 upbm affinity estimate (log intensity, higher = more binding, comparable within an allelic series)	13 upbm affinity estimate (log intensity, higher = more binding, comparable within an allelic series)	12.4 upbm affinity estimate (log intensity, higher = more binding, comparable within an allelic series)	13.1 upbm affinity estimate (log intensity, higher = more binding, comparable within an allelic series)		11 upbm affinity estimate (log intensity, higher = more binding, comparable within an allelic series)	12.9 upbm affinity estimate (log intensity, higher = more binding, comparable within an allelic series)		12.2 upbm affinity estimate (log intensity, higher = more binding, comparable within an allelic series)	12.3 upbm affinity estimate (log intensity, higher = more binding, comparable within an allelic series)	11.9 upbm affinity estimate (log intensity, higher = more binding, comparable within an allelic series)	12.1 upbm affinity estimate (log intensity, higher = more binding, comparable within an allelic series)	11.3 upbm affinity estimate (log intensity, higher = more binding, comparable within an allelic series)		12.8 upbm affinity estimate (log intensity, higher = more binding, comparable within an allelic series)		
CTAATAAA	9.76 upbm affinity estimate (log intensity, higher = more binding, comparable within an allelic series)	12.5 upbm affinity estimate (log intensity, higher = more binding, comparable within an allelic series)	11.9 upbm affinity estimate (log intensity, higher = more binding, comparable within an allelic series)	12.7 upbm affinity estimate (log intensity, higher = more binding, comparable within an allelic series)		11.2 upbm affinity estimate (log intensity, higher = more binding, comparable within an allelic series)	12.6 upbm affinity estimate (log intensity, higher = more binding, comparable within an allelic series)		12.3 upbm affinity estimate (log intensity, higher = more binding, comparable within an allelic series)	11.9 upbm affinity estimate (log intensity, higher = more binding, comparable within an allelic series)	12.1 upbm affinity estimate (log intensity, higher = more binding, comparable within an allelic series)	11.6 upbm affinity estimate (log intensity, higher = more binding, comparable within an allelic series)	11.1 upbm affinity estimate (log intensity, higher = more binding, comparable within an allelic series)		12.5 upbm affinity estimate (log intensity, higher = more binding, comparable within an allelic series)		
ATTTTATG	9.94 upbm affinity estimate (log intensity, higher = more binding, comparable within an allelic series)	13 upbm affinity estimate (log intensity, higher = more binding, comparable within an allelic series)	12.5 upbm affinity estimate (log intensity, higher = more binding, comparable within an allelic series)	13.1 upbm affinity estimate (log intensity, higher = more binding, comparable within an allelic series)		10.8 upbm affinity estimate (log intensity, higher = more binding, comparable within an allelic series)	13 upbm affinity estimate (log intensity, higher = more binding, comparable within an allelic series)		11.8 upbm affinity estimate (log intensity, higher = more binding, comparable within an allelic series)	12.1 upbm affinity estimate (log intensity, higher = more binding, comparable within an allelic series)	11.5 upbm affinity estimate (log intensity, higher = more binding, comparable within an allelic series)	12.1 upbm affinity estimate (log intensity, higher = more binding, comparable within an allelic series)	11.4 upbm affinity estimate (log intensity, higher = more binding, comparable within an allelic series)		12.7 upbm affinity estimate (log intensity, higher = more binding, comparable within an allelic series)		
CTCATAAA	9.59 upbm affinity estimate (log intensity, higher = more binding, comparable within an allelic series)	12.6 upbm affinity estimate (log intensity, higher = more binding, comparable within an allelic series)	11.9 upbm affinity estimate (log intensity, higher = more binding, comparable within an allelic series)	12.8 upbm affinity estimate (log intensity, higher = more binding, comparable within an allelic series)		11.2 upbm affinity estimate (log intensity, higher = more binding, comparable within an allelic series)	12.6 upbm affinity estimate (log intensity, higher = more binding, comparable within an allelic series)		12.5 upbm affinity estimate (log intensity, higher = more binding, comparable within an allelic series)	11.8 upbm affinity estimate (log intensity, higher = more binding, comparable within an allelic series)	12.2 upbm affinity estimate (log intensity, higher = more binding, comparable within an allelic series)	11.5 upbm affinity estimate (log intensity, higher = more binding, comparable within an allelic series)	11.1 upbm affinity estimate (log intensity, higher = more binding, comparable within an allelic series)		12.4 upbm affinity estimate (log intensity, higher = more binding, comparable within an allelic series)		
ACCATAAA	9.6 upbm affinity estimate (log intensity, higher = more binding, comparable within an allelic series)	12.5 upbm affinity estimate (log intensity, higher = more binding, comparable within an allelic series)	11.9 upbm affinity estimate (log intensity, higher = more binding, comparable within an allelic series)	12.8 upbm affinity estimate (log intensity, higher = more binding, comparable within an allelic series)		10.8 upbm affinity estimate (log intensity, higher = more binding, comparable within an allelic series)	12.7 upbm affinity estimate (log intensity, higher = more binding, comparable within an allelic series)		12 upbm affinity estimate (log intensity, higher = more binding, comparable within an allelic series)	11.5 upbm affinity estimate (log intensity, higher = more binding, comparable within an allelic series)	11.7 upbm affinity estimate (log intensity, higher = more binding, comparable within an allelic series)	11.6 upbm affinity estimate (log intensity, higher = more binding, comparable within an allelic series)	10.9 upbm affinity estimate (log intensity, higher = more binding, comparable within an allelic series)		12.3 upbm affinity estimate (log intensity, higher = more binding, comparable within an allelic series)		
CCCTCACC	8.63 upbm affinity estimate (log intensity, higher = more binding, comparable within an allelic series)	9.5 upbm affinity estimate (log intensity, higher = more binding, comparable within an allelic series)	8.28 upbm affinity estimate (log intensity, higher = more binding, comparable within an allelic series)	9.44 upbm affinity estimate (log intensity, higher = more binding, comparable within an allelic series)			9.56 upbm affinity estimate (log intensity, higher = more binding, comparable within an allelic series)			9.96 upbm affinity estimate (log intensity, higher = more binding, comparable within an allelic series)		8.43 upbm affinity estimate (log intensity, higher = more binding, comparable within an allelic series)	9.7 upbm affinity estimate (log intensity, higher = more binding, comparable within an allelic series)		9.97 upbm affinity estimate (log intensity, higher = more binding, comparable within an allelic series)		
ATAATAAT	9.97 upbm affinity estimate (log intensity, higher = more binding, comparable within an allelic series)	12.6 upbm affinity estimate (log intensity, higher = more binding, comparable within an allelic series)														10 upbm affinity estimate (log intensity, higher = more binding, comparable within an allelic series)	8.6 upbm affinity estimate (log intensity, higher = more binding, comparable within an allelic series)
CTCGTAAA	9.72 upbm affinity estimate (log intensity, higher = more binding, comparable within an allelic series)	12.6 upbm affinity estimate (log intensity, higher = more binding, comparable within an allelic series)	12 upbm affinity estimate (log intensity, higher = more binding, comparable within an allelic series)	12.9 upbm affinity estimate (log intensity, higher = more binding, comparable within an allelic series)		11.3 upbm affinity estimate (log intensity, higher = more binding, comparable within an allelic series)	12.7 upbm affinity estimate (log intensity, higher = more binding, comparable within an allelic series)		12.7 upbm affinity estimate (log intensity, higher = more binding, comparable within an allelic series)	11.9 upbm affinity estimate (log intensity, higher = more binding, comparable within an allelic series)	12.6 upbm affinity estimate (log intensity, higher = more binding, comparable within an allelic series)	11.4 upbm affinity estimate (log intensity, higher = more binding, comparable within an allelic series)	11.1 upbm affinity estimate (log intensity, higher = more binding, comparable within an allelic series)		12.6 upbm affinity estimate (log intensity, higher = more binding, comparable within an allelic series)		
ATTTATGA	9.81 upbm affinity estimate (log intensity, higher = more binding, comparable within an allelic series)	12.5 upbm affinity estimate (log intensity, higher = more binding, comparable within an allelic series)	11.8 upbm affinity estimate (log intensity, higher = more binding, comparable within an allelic series)	12.7 upbm affinity estimate (log intensity, higher = more binding, comparable within an allelic series)		10.9 upbm affinity estimate (log intensity, higher = more binding, comparable within an allelic series)	12.6 upbm affinity estimate (log intensity, higher = more binding, comparable within an allelic series)		12 upbm affinity estimate (log intensity, higher = more binding, comparable within an allelic series)	11.7 upbm affinity estimate (log intensity, higher = more binding, comparable within an allelic series)	11.8 upbm affinity estimate (log intensity, higher = more binding, comparable within an allelic series)	11.5 upbm affinity estimate (log intensity, higher = more binding, comparable within an allelic series)	11.1 upbm affinity estimate (log intensity, higher = more binding, comparable within an allelic series)		12.4 upbm affinity estimate (log intensity, higher = more binding, comparable within an allelic series)		
ATAATAAA	9.88 upbm affinity estimate (log intensity, higher = more binding, comparable within an allelic series)	12.7 upbm affinity estimate (log intensity, higher = more binding, comparable within an allelic series)	11.9 upbm affinity estimate (log intensity, higher = more binding, comparable within an allelic series)	12.7 upbm affinity estimate (log intensity, higher = more binding, comparable within an allelic series)		10.8 upbm affinity estimate (log intensity, higher = more binding, comparable within an allelic series)	12.7 upbm affinity estimate (log intensity, higher = more binding, comparable within an allelic series)		11.8 upbm affinity estimate (log intensity, higher = more binding, comparable within an allelic series)	11.9 upbm affinity estimate (log intensity, higher = more binding, comparable within an allelic series)	11.6 upbm affinity estimate (log intensity, higher = more binding, comparable within an allelic series)	11.5 upbm affinity estimate (log intensity, higher = more binding, comparable within an allelic series)	11.2 upbm affinity estimate (log intensity, higher = more binding, comparable within an allelic series)		12.5 upbm affinity estimate (log intensity, higher = more binding, comparable within an allelic series)		
ACTATAAA	9.75 upbm affinity estimate (log intensity, higher = more binding, comparable within an allelic series)	12.4 upbm affinity estimate (log intensity, higher = more binding, comparable within an allelic series)	11.7 upbm affinity estimate (log intensity, higher = more binding, comparable within an allelic series)	12.6 upbm affinity estimate (log intensity, higher = more binding, comparable within an allelic series)		10.9 upbm affinity estimate (log intensity, higher = more binding, comparable within an allelic series)	12.5 upbm affinity estimate (log intensity, higher = more binding, comparable within an allelic series)		12 upbm affinity estimate (log intensity, higher = more binding, comparable within an allelic series)	11.4 upbm affinity estimate (log intensity, higher = more binding, comparable within an allelic series)	11.8 upbm affinity estimate (log intensity, higher = more binding, comparable within an allelic series)	11.4 upbm affinity estimate (log intensity, higher = more binding, comparable within an allelic series)	11 upbm affinity estimate (log intensity, higher = more binding, comparable within an allelic series)		12.1 upbm affinity estimate (log intensity, higher = more binding, comparable within an allelic series)		
